According to ChEMBL document CHEMBL3988442, “University of Dundee, Small-Polar-MMV Screening Library” (2021):
Screen size: about 48,000 compounds; about 13,000 (27%) showed an effect of 50% or more. This is one part of the list.

Test system: Wolbachia pipientis
Assay: Anti-Wolbachia Cell-Based Screen
Format: functional
Design: scale not given: in the data most compounds retested in dose-response had high values
Settings: 5 µM

Structure (SMILES) | Percent Effect [%]
O=C(O)c1cc(-c2ccn(CC3CC3)n2)n2ccccc12 | 0.5352
CCOc1ccc(C(=O)NCCCNc2ncccn2)cc1 | -0.3981
CNC(=O)CN1C(=O)CN(C(=O)COC)CCC(OC)c2ccccc21 (stereo not drawn) | 121.9
O=C(N[C@@H]1CN(Cc2ccc3[nH]ccc3c2)C[C@H]1O)c1cscn1 | 101.2
CN(CCc1ccccn1)Cc1nccn1Cc1ccccc1 | 8.438
Cc1cccc2nc(CSCc3nnnn3C(C)C)cn12 | -17.34
CS(=O)(=O)N1CCCn2nc(CNc3ncccn3)cc2C1 | -7.874
O=C(O)c1ccc2c(c1)C1(CCCCC1)CN2C(=O)c1ccnnc1 | -1.269
NC(=O)c1cccc(C(=O)N2CCCC(n3ccnc3)C2)c1 (stereo not drawn) | 111.9
NC(=O)c1cnc(NCC(=O)NCc2ccccc2)c(Cl)c1 | -2.32
CNC(=O)CC1CCN(C(=O)NCc2coc3ccccc23)CC1 | -8.978
COCC(=O)N1CCC(Cc2nccnc2-c2c(C)n[nH]c2C)C1 (stereo not drawn) | 109.3
NC(=O)CN1CCC(Nc2ccnc3ccc(Cl)cc23)CC1 | 13.98
CC1(C)CN(C(=O)c2ccc3nncn3c2)CCS1 | -32.23
Cc1ccc(Oc2ncccc2CNC(=O)C2COC(=O)N2)c(F)c1F (stereo not drawn) | 65.92
Fc1cccc(N2CCCC3(C2)CN(c2cnccn2)CCO3)c1 (stereo not drawn) | 1.052
O=C(NCCCN1CCOCC1)c1ccc(-n2ccc3ccccc32)s1 | 91.37
O=C(c1ccc(C2CCCN2)s1)N1CCC2(CCCO2)CC1 (stereo not drawn) | 16.77
CN1CCO[C@@H]2CN(S(=O)(=O)c3cccs3)CC[C@@H]2C1.O=C(O)C(F)(F)F | 99.53
CN1CCN(C(=O)c2cccn2C)Cc2cccnc21 | 105.6
Cc1ccoc1C(=O)N1CC[C@@H]2O[C@@H](C)C[C@H]2C1 | 0.7135
Cc1ccc2c(n1)N(CC(C)C)CCN(C(=O)Cc1ccccn1)C2.O=C(O)C(F)(F)F.O=C(O)C(F)(F)F | 1.939
Cc1ccc(-c2cc(CNc3ncnc4c3CCNCC4)no2)cc1 | 96.68
Cn1ncc(N2CCC(CNC3CC(C)(C)CC(C)(C)C3)C2)cc1=O (stereo not drawn) | 8.981
CN(C)C1COC2(CCN(C(=O)c3cccc(Cl)c3)CC2)C1.O=C(O)C(F)(F)F (stereo not drawn) | -2.157

Structure (SMILES) | Percent Effect [%]
COCCNc1nc(C)nc2c1CCN(C[C@H]1CC[C@@H](N)CC1)CC2 | 85.9
CCOC(C)c1noc(CN(C)C(=O)c2ccncc2)n1 (stereo not drawn) | -13.27
O=C(CN1CCOC1=O)N1CCC2(CCc3ccccc32)CC1 | -4.229
CN1C[C@@H](O)[C@]2(CCN(C(=O)OCc3ccccc3)C2)S1(=O)=O | 96.78
Cc1nn(C)c(N(C)C)c1CNCc1ccnn1C | -14.99
O=C1CC2(CCCCN2C(=O)c2ccccc2)CN1CC1CC1 (stereo not drawn) | 79.38
CN1CCCN(Cn2nc(-c3ccccc3F)ccc2=O)CC1 | 154.5
CN(C)C(=O)C1(C)CN(Cc2cn(C)c3ccc(F)cc23)CCO1 (stereo not drawn) | 142.1
CC(C)OCc1ncn2c1CN(CC1CC1)CCC2.O=C(O)C(F)(F)F | 10.37
CCOCCCC(=O)Nc1ccc(OCc2noc(C3CC3)n2)cc1 | 20.67
Cc1nn(C)cc1-c1cc(C(F)(F)F)c2c(C)nn(CC(=O)O)c2n1 | 1.02
COCC(=O)N1CCOC(c2cccc(-c3cncnc3)n2)C1 (stereo not drawn) | 151.1
COCC(=O)NCc1cccnc1-n1cnc2ccccc21 | 13.4
Cc1ccc(CNC(=O)N2CCCC(NS(C)(=O)=O)C2)cc1 (stereo not drawn) | 112.9
CCc1cc(N[C@H]2CCC[C@H]2CO)n2nccc2n1 | -20.55
CNC(=O)[C@@H]1CC[C@@H]2[C@@H](CCN2Cc2cn(C)c3ccccc23)O1.O=C(O)C(F)(F)F | 12.94
CCCS(=O)(=O)NCCn1ccc(-c2cccs2)n1 | 29.12
CCc1nnc2n1CC(CNCc1ccncc1)CC2 (stereo not drawn) | -8.895
Cc1c(C(C)NC2CSCCSC2)cnn1-c1ccc(F)cc1F (stereo not drawn) | -0.1798
c1ccc(-c2nnc(CNCC3CCCN3c3cccnn3)o2)cc1 (stereo not drawn) | -18.66
Cc1cc(CNC(=O)Nc2ccc(C(=O)NC3CC3)cc2)no1 | 1.867
COc1ccc(S(=O)(=O)NCC(c2cccn2C)N(C)C)c(C)c1 (stereo not drawn) | 5.566
CC(=O)N(Cc1noc(C)n1)C1CCN(Cc2cc(C)on2)C1 (stereo not drawn) | 0.668
CN(C)c1ncnc2c1CCN(C(=O)c1sccc1S(N)(=O)=O)C2 | -19.94
CC(C)CCC(=O)NCC(=O)N1CCCCCC1c1ccco1 (stereo not drawn) | 14.42

Structure (SMILES) | Percent Effect [%]
CC(=O)N(C)c1nc(CN2CCOC(Cn3cccn3)C2)cs1 (stereo not drawn) | -26.66
Cc1nnc(CCNC(=O)c2coc(CN3CCOCC3)c2)s1 | -3.668
O=C(c1cc(C2CC2)nc2onc(-c3ccccc3)c12)N1CC[C@H](O)C1 | 6.458
Cc1n[nH]c(C2CN(CCCOc3cccc(Cl)c3)CCO2)n1 (stereo not drawn) | 17.53
CCN(CC(=O)NC)C(=O)Cc1nc(-c2ccco2)oc1C | -1.768
Cc1ccoc1C(=O)N1C[C@H]2CCC[C@@]2(COCc2ccncc2)C1.O=C(O)C(F)(F)F | 6.221
CC(C)C(C(=O)N1CCC(Nc2cccnn2)CC1)n1cncn1 (stereo not drawn) | 1.287
CCCN1CCCC2(CCN(S(=O)(=O)c3cccnc3)C2)C1=O (stereo not drawn) | 3.088
CC(C)n1nc2c(cc1=O)CN(Cc1ccc(-n3cccn3)cc1)CC2 | 0.8403
NC(=O)N1CCc2ncc(CNC(=O)CC3CC3)n2CC1 | 111.4
O=C(CNC(=O)c1ccccc1Cl)Nc1nccs1 | 1.164
CN(Cc1nnc2ccccn12)C(=O)CCNC(=O)C(C)(C)C | 7.202
CCC1(c2ccc(NS(=O)(=O)c3ccc(Cl)s3)cc2)CCC(=O)NC1=O (stereo not drawn) | 13.42
CC(=O)N1CCCC1c1ccc(-c2c(C)noc2C)cn1 (stereo not drawn) | -2.111
COc1cc(NCCNC(=O)c2cscc2C)cc(OC)c1 | -3.159
CCS(=O)(=O)N1CCCc2ccc(NC(=O)Cc3ccc(F)cc3)cc21 | -6.577
CCCN(CC(F)F)c1cc(COC)nc2ncnn12 | -12.24
CC(C)(C)c1c[nH]c([C@@H]2COCCN2C2CCC2)n1 | -8.065
CC(CNC(=O)c1cc(N2CCNC2=O)ccc1F)c1ccccc1 (stereo not drawn) | -2.028
Cc1noc(C)c1CN(Cc1ccccc1)C(C)CN1CCOCC1 (stereo not drawn) | -1.266
CC[C@@H]1N(Cc2ccoc2)CCC[C@]12CCC(=O)N2CCOC.O=C(O)C(F)(F)F | 119.5
Cc1cnn(C2CN(CC(=O)N(C)Cc3cccs3)C2)c1 | -27.07
CNC(=O)c1cc(C2CCCN2)n[nH]1.Cl (stereo not drawn) | 155.4
